Test results from the supplement of paper PMC11417369.
± gives the standard deviation of the averaged measurements. The full ranking holds about 25,000 sequences; the median of “ln(normalized median fluorescence intensity)” is about 8.9, and the highest 2% start at about 10. Many of the other results were omitted from the sample, so the highest values are more common in it than they were.

test system: PfAP2-LT AP2 domain (GST-tagged); experiment: gcPBM binding intensity (ln(normalized median fluorescence intensity)); higher = stronger DNA binding
Outline: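 DNA-binding domains from P. falciparum, fused to GST and produced in E. coli, were put on an Agilent 4 × 180k double-stranded probe array for 1 h in 1× PBS holding 1% milk, 0.2 mg/ml BSA, 0.5% salmon testes DNA and 0.03% Triton X-100. Probes were primer-extended, 36 bp long and drawn from intergenic genomic regions, with negative controls included. After Alexa488 anti-GST antibody detection and a 488 nm scan, binding intensity was set as the highest Masliner-normalised natural-log median intensity across replicate spots of either probe orientation.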

Sequence	gcPBM binding intensity (ln)
CATATAATTATATATCGTACATATTAATATAATTAC [XGTACX_site401]	8.68 ± 0.38
TATATCTCATAGTATACACACACACCCACCCACATA [CACACA_site8513]	9.9 ± 0.23
AATTGTTCGATATATGCACACAGTTTTGTTATTTTT [CACACA_site1615]	9.25 ± 0.34
ATAAAACAAAAACACACACACATACACAAAAAAAAA [CACACA_site3848]	10.1 ± 0.3
ATAATACATACATACATACACACATATATATATATT [CACACA_site3576]	9.29 ± 0.38
TAAAATTTATAAACTACACACATATATATAGTAATA [CACACA_site3728]	8.8 ± 0.42
ATAAGTGTATAAAAATGTACGTGTATAAAAATATGT [XGTACX_site8235]	9.06 ± 0.43
CAAAATAATATATATACACACACACCGATATATATA [CACACA_site8082]	9.81 ± 0.18
TAAAATATATATATGTGTACATAACATATAATTTTT [XGTACX_site1725]	8.6 ± 0.46
TATAAACACCCATATAAACACACATACATACATACA [CACACA_site8791]	9.51 ± 0.33
ATATATATATATATATGTACATATATATATAATTTT [XGTACX_site4146]	9.34 ± 0.54
AAGTAAAAAAATAGCACACACACAAAAACACAGACA [CACACA_site4839]	10.1
TAGAATAATCCTTACACACACACACCCACGAATAAA [CACACA_site483]	10.1 ± 0.2
GGGAGGATATTACACAGTACCCAGGAAATCTACGGA [XGTACX_site4874]	8.81 ± 0.5
TATTGTAAGAAAGGCACACAGATAAAATTATTATAT [CACACA_site2921]	8.83 ± 0.51
TATAAATATACACCCACACACATATATATATATATA [CACACA_site3745]	9.94 ± 0.16
TACACATACACATACACACGCATAGAAACATACGAA [CACACA_site2137]	9.48 ± 0.33
ATAGTATACAGACACACACACACACCCATATATATA [CACACA_site1736]	10.2 ± 0.29
TTTTATTTTTAAGGATGTACTCAATTGTTTATATAC [XGTACX_site3965]	8.85 ± 0.4
ATAAAAATATATGAAACACACAGTTTCTATAAGAAA [CACACA_site4156]	8.68 ± 0.47
AAAAAAAAAAAAAACACACACACACCCATACCCATA [CACACA_site5577]	10.215 ± 0.0071
TATATATATATATATATACACACTATATAATTCAAA [CACACA_site1023]	9.67 ± 0.042
AAAAAAAAAAAAAAAAAAAAATATATATATATATAT [GTGCAC_negctrl_site426]	9.67 ± 0.085
AATTGTGCATTATATTGTACACGTGTTGTATATATT [XGTACX_site975]	9.18 ± 0.33

Sequence	gcPBM binding intensity (ln)
AAATAAATGAAACACACACACACAAAAAAAAAAAAC [CACACA_site2625]	10.2 ± 0.28
TATACAGATATATATACACACATATATATAAATACA [CACACA_site4383]	9.24 ± 0.39
AATAAATATATAAATACACACAAACATACAGATATA [CACACA_site6088]	9.37 ± 0.35
TCAAATATATAGAATACACACATGGATATAAGAAAT [CACACA_site4065]	9.2 ± 0.4
CATAGGAACATAAGTTGTACGCTATACATACAACAT [XGTACX_site1054]	9.05 ± 0.45
GTATAATTTTCGTATTCACACAAGAATATACTACAT [CACACA_site4877]	8.91 ± 0.45
AATCCACAAAGACACACACACACATATATATATATA [CACACA_site1269]	10.2 ± 0.23
TATTAAACGAAACACACACACACACCCATATATAAA [CACACA_site759]	10.23 ± 0.099
TGTGAATATATCTTTAAAAAGGATAAATAATAATTT [CACACA_negctrl_site507]	8.47 ± 0.52
GAGCCCAAAAAATTAGGTACGTATAAAGAGGTATTT [XGTACX_site5348]	8.8 ± 0.54
AAAAAAAAAAAAAATATATATATATATATATATATA [CACACA_negctrl_site540]	10.1 ± 0.25
TGCACCCACCAACACACACACAACTAAAAAATAATG [CACACA_site2566]	9.71 ± 0.42
AGTATACTCAAACACACACACACAAAAAAAAAAAAA [CACACA_site4398]	9.88 ± 0.58
AAAAAAACATGAAACACACACAAATATATATATATA [CACACA_site1884]	9.53 ± 0.52
AAAAAAATTTGGCATACACACACACCCCCACCCACA [CACACA_site8094]	10.41 ± 0.05
TACAGAATTGTATATAGTACATAAAACAATATATAT [XGTACX_site7275]	8.88 ± 0.4
CAATCAAATAGACACACACACACCTAAACATAAAAG [CACACA_site7322]	10.2 ± 0.4
TGGGAAGGGTGGGAAACTTTATCAAAAACTTATTAC [GTGCAC_negctrl_site16]	8.98 ± 0.24
TATTTTTATATATAATCACACATTGGAATGTTCTAA [CACACA_site5540]	8.67 ± 0.44
TATAACAATTTTTATGCATGCGACTATAATATTTTT [TGCATGCA_site508]	8.92 ± 0.42
AAAAGGAAAAATATCACACATATATATATATATATA [CACACA_site5586]	9.76 ± 0.45
ATATGTTCTACAAAAAAGATGTCGATTTATTTTCTT [CACACA_negctrl_site1179]	8.56 ± 0.49
AGGCTATAATACCATACACACATTTATAAAATAACA [CACACA_site6990]	9.07 ± 0.42
TATATACACATATATAAACACACAAAAAAAAAAAAA [CACACA_site8626]	8.89 ± 0.4

Sequence	gcPBM binding intensity (ln)
GTTTGGTGGTGTTTTGGTACGTACGGGGGTGTATGT [XGTACX_site1211]	9.88 ± 0.16
ATACATACATACATACGTACATATGTATATATATAT [XGTACX_site8498]	9.23 ± 0.14
TATACAGGAATATTTTTACACACTAATAATTATAAA [CACACA_site8477]	8.73 ± 0.5
TACATACATACATACACACACACATATATATACATA [CACACA_site853]	10.1 ± 0.23
ATACAAAAAGTAAAAAGTACTTAACTAAATATATAA [XGTACX_site2335]	8.74 ± 0.56
CACGCATACGGACACACACACACACCGATATATATA [CACACA_site4521]	9.89 ± 0.33
GGAAAAAAATATAAAAGTACTTTTTATTTATTTTAT [XGTACX_site7418]	8.4 ± 0.51
GTTTGATTAAACTTGACACACATATATATAAATATA [CACACA_site1784]	8.71 ± 0.44
AAAAAAAATCAAATGGGTACTTATTCTTAATAATAT [XGTACX_site3792]	8.61 ± 0.33
TTTTTTTAAAAAAAGGGTACATATATATATTTTTCT [XGTACX_site1066]	8.43 ± 0.49
TGCAAGGAACAACACACACACACATAAATGTATATA [CACACA_site8149]	10.2 ± 0.36
AAAAAAAAAAAAAACACACACATATAAATATAAATA [CACACA_site6972]	9.37 ± 0.45
TACAAACAGACATATACACACAAAAAAAAAATAAAA [CACACA_site2562]	9.16 ± 0.43
TTTTTTAAAATATGGACACACATATATATATCTGTA [CACACA_site5535]	8.88 ± 0.38
ACAGTTTGTCTGAGTAGTACATAAATACTTGAAAGG [XGTACX_site7792]	8.79 ± 0.45
GTTCATAAATTAAACACACACACACCCCTGGATACC [CACACA_site3331]	10.13 ± 0.085
CACACGCACGAACACACACACATATAAATATAAATA [CACACA_site6299]	9.71 ± 0.44
AGCACGCACAGACACACACACATATTTATATTTATA [CACACA_site6291]	9.72 ± 0.39
AATGTACACCCACCCACACACAAACAAATATATATA [CACACA_site5521]	10.1 ± 0.4
TTATAAAAAGAACAATTAAAAAAAAATAAAATAAAA [XGTACX_negctrl_site398]	8.4 ± 0.63
TTAATGTAGAGAAAATGTACATTTTATTAAAACAAT [XGTACX_site6376]	8.76 ± 0.47
TAAAAGTTAATATAAACACACAAAAATTAATAAATA [CACACA_site6316]	8.73 ± 0.45
TCATATGTGAAACACACACACACACCCAAAAAAACA [CACACA_site3247]	10.06 ± 0.028
AAGAGTTTGAAGTTTGCACACTACGTTAAAAATAAA [CACACA_site3939]	8.72 ± 0.59

Sequence	gcPBM binding intensity (ln)
TTTCCCCCATATAATGAACACACACCCTCCTCATAA [CACACA_site8110]	9.84 ± 0.41
CACCCATACAGACATACACACACATATATATTAATA [CACACA_site8077]	9.67 ± 0.27
TATATATATAGACACACACACACATATATATATATA [CACACA_site9366]	10.02 ± 0.042
ATCAAAAGAAAACACACACACATACATATATATATA [CACACA_site3795]	10.1 ± 0.3
TTAAACTTGAAACACACACACACACCGATATAAAAA [CACACA_site4578]	10.06 ± 0.085
AACATATATAATATTTGTACTTATATACAAAATATG [XGTACX_site7502]	8.64 ± 0.4
CAAAAAAAATAAAACACACACACAAAAAAATAAAAA [CACACA_site466]	9.84 ± 0.31
ACATAATTAACAAATACACACACACCCACCCACAAA [CACACA_site8069]	10.3 ± 0.13
TATGATACATAATATACATGCATACACAACATTCAG [TGCATGCA_site487]	8.94 ± 0.37
ACACATACATATACATACACATTGTTTTCATGCATC [XGTACX_negctrl_site126]	9.2 ± 0.39
TTGAAATATACGTAAGTAAATTTCATTTGGTTGTGT [XGTACX_negctrl_site600]	8.77 ± 0.47
ACACATATAATAGTTACATGCAAAAATACTTTTATT [TGCATGCA_site785]	9.03 ± 0.47
ATATATATATATATATGTACTCATATTTTATTATTT [XGTACX_site898]	9.665 ± 0.078
TATACACCCAGACACACACACACACCCAAAAAAAAA [CACACA_site497]	10.2 ± 0.3
TGATAAGAAAAAGACTTTTCCTTCTTACTTTCTATG [CACACA_negctrl_site782]	8.55 ± 0.59
TGTACAAATATGTACACACACACATATATATATATA [CACACA_site584]	9.88 ± 0.085
TACATATACATATACACACACACACCCAAATAAATA [CACACA_site1344]	10.04 ± 0.05
ATTTAATACAAATACACACACAAATAAATACAGATA [CACACA_site5956]	9.47 ± 0.26
TAATTAACCTATGCATTCATATAGATACATAAATAT [CACACA_negctrl_site885]	8.72 ± 0.51
ATCAAGCACCAACACACACACACACCCCCACCCACA [CACACA_site370]	10.6 ± 0.11
TTTTATGTTTTAAAATGTACGTGTCAATGAATAAGT [XGTACX_site6239]	8.52 ± 0.42
TTTTGAAGAAAATTCTTTTTTTTTTTTTTTTGTAAA [CACACA_negctrl_site102]	7.76 ± 0.65
AAAAATTTGGCATACACACACACACCGACACAGACA [CACACA_site4489]	10 ± 0.23
TTTGAATACTGAATGGTGCAAATTGTTCTCCCCATG	8.67 ± 0.57
